Inconclusive results are not listed. Activity calls are given as the source filed them. Unless noted, the call rests on the fitted dose curve.

The record followed here is PubChem BioAssay (NCATS).

For assay [1], the target named is Estrogen receptor (Homo sapiens) (UniProt P03372). Kind of assay: qHTS assay for small molecule antagonists of estrogen receptor alpha signaling (AID 588513; active means well fitted curve in the direction sought with a large enough effect in the signal ratio, with a control signal flat, not every such curve was filed as active; the % refers to the signal ratio; further: on the % scale 0 is the no-effect control and ±100 the full control effect). Put shortly:
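Antagonist mode: inhibition of 0.5 nM 17-beta-estradiol-driven beta-lactamase reporter in HEK 293 ER-alpha-UAS-bla cells, 18 h at 37C, CCF4 readout after 2 h at RT. Normalised to estradiol and DMSO; titration fitted to Hill.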

Assay [2] has the same target. Kind of assay: qHTS assay for small molecule agonists of estrogen receptor alpha signaling (AID 588514). Further: nearly all actives have a fitted effect of over 70% in size. Further: potency means the concentration at half of the fitted maximal effect.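 On activation: 0% = vehicle only and 100% = reference agonist.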 Put shortly: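 Reporter-gene assay. […] controls beta-lactamase in HEK 293 GripTite cells; after 18 hrs with compound, CCF4 substrate is added for 2 hrs and fluorescence is read.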
(In general: In qHTS, concentration-response curves come from the screen itself.)

Assay [3] is described as follows: qHTS assay for small molecule antagonists of peroxisome proliferator-activated receptor delta signaling (AID 588535).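 Further: cells co-treated with a PPAR-delta agonist as stimulator during compound exposure.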 The following applies: HEK293T PPARd-UAS-bla, beta-lactamase FRET ratio, 18 h; 460 nm channel. Put shortly:
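Cell-based beta-lactamase assay in antagonist mode: 4000 HEK293T PPAR-delta-UAS-bla cells per well, 5 hr preincubation then 18 hr compound incubation at 37 C. IC50 obtained by Hill equation fitting.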

Assay [4] addresses Peroxisome proliferator-activated receptor gamma (Homo sapiens) (UniProt P37231). Kind of assay: qHTS assay for small molecule agonists of peroxisome proliferator-activated receptor gamma signaling (AID 588536; active means well fitted curve in the direction sought with a large enough effect in the signal ratio, with a control signal flat, not every such curve was filed as active; the % refers to the signal ratio;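 further: 0% = DMSO basal wells and 100% = rosiglitazone at 2 µM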). Put shortly:
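HEK293 UAS-bla reporter line, 1% charcoal/dextran FBS; titration, 16 h, 37 C; CCF4 loading 2 h RT; fluorescence 460/530 nm. Normalized to rosiglitazone 2 uM = 100%, DMSO = 0%.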

Assay [5] has the same target. Kind of assay: qHTS assay for small molecule antagonists of peroxisome proliferator-activated receptor gamma signaling (AID 588537; active means well fitted inhibition curve with a large enough effect in the signal ratio, with a control signal flat, not every such curve was filed as active; the % refers to the signal ratio;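 further: reporter cells co-stimulated with 50 nM rosiglitazone agonist during compound treatment; % of control where 0% means no effect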). Put shortly:
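Inhibitors of agonist-stimulated UAS-bla reporter activity were sought in HEK293 cells; rosiglitazone (50 nM) defined full signal and DMSO baseline. Curves fitted to Hill model gave IC50 and efficacy.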

Assay [6] concerns the target Vitamin D3 receptor (Homo sapiens) (UniProt P11473). Kind of assay: qHTS assay for small molecule antagonists of vitamin D receptor signaling (AID 588541).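 Further: receptor activated by calcitriol during compound treatment; series mostly up to about 77 µM; on the % scale 0 is the no-effect control and ±100 the full control effect.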 Put shortly: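 Antagonist-mode beta-lactamase reporter assay: HEK293T VDR-UAS-bla cells were exposed to titrated compound alongside 1-alpha,25-dihydroxyvitamin D3 at 3 nM final for 16 h. Values were normalized to the 50 nM agonist control and DMSO basal, with IC50 and efficacy from Hill equation fits.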

Assay [7] has the same target. Briefly: qHTS assay for small molecule agonists of vitamin D receptor signaling (AID 588543).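 Further: 0% = DMSO basal and 100% = reference agonist control.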 Put shortly:
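Agonist-mode beta-lactamase reporter: HEK293T VDR-UAS-bla cells in charcoal-stripped 2% FBS, compound series 16 h 37 C, CCF4 2 h RT. EC50 from Hill fit, scaled against DMSO and 50 nM calcitriol control.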

Assay [8] can be described thus: qHTS assay for small molecule agonists of retinoid X receptor alpha signaling (AID 588544).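 On activation: 0% = DMSO basal wells and 100% = reference agonist.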 The following applies: HEK293T RXRa-UAS-bla, beta-lactamase reporter, 18 h; 530 nm emission.
The target in assay [9] is Retinoic acid receptor RXR-alpha (Homo sapiens) (UniProt P19793). Described as above.
Assay [10] deals with Thyroid hormone receptor beta (Homo sapiens) (UniProt P10828). Briefly: qHTS assay for small molecule agonists of thyroid hormone receptor beta signaling (AID 588545). Put shortly: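 Cells (2500/well) were seeded, incubated 4 hrs at 37 C, dosed with a compound series, incubated 18 hrs, loaded with CCF4 dye for 2 hrs at RT, then read for fluorescence. Data were scaled between DMSO (0%) and 10 nM T3 (100%).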

Assay [11] in a line: qHTS assay for small molecule antagonists of retinoid X receptor alpha signaling (AID 588546; active means well fitted inhibition curve with a large enough effect in the signal ratio, with a control signal flat, not every such curve was filed as active; the % refers to the signal ratio;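 further: cells stimulated with 9-cis-retinoic acid as agonist; on the % scale 0 is the no-effect control and ±100 the full control effect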). The following applies: HEK293T RXRa-UAS-bla, beta-lactamase ratio, antagonist mode; measured here: W530 green channel, cytotoxicity proxy. Put shortly: (§1)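 Beta-lactamase reporter inhibition, read as CCF4 fluorescence ratio (ex 405, em 460/530 nm) after 2 h at RT. HEK293T UAS-bla cells, 2500/well, were stimulated with 9-cis-RA at 500 or 100 nM final alongside test compound for 18 h at 37 C.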

The target in assay [12] is Retinoic acid receptor RXR-alpha (Homo sapiens) (UniProt P19793). The description is as above. The following applies: HEK293T RXRa-UAS-bla, beta-lactamase ratio, antagonist mode. Put shortly: as §1
The nature of assay [13]: qHTS assay for environmental chemicals that activate the Aryl hydrocarbon Receptor (AhR) signaling pathway (AID 651777; active means well fitted curve in the direction sought with a large enough effect; an effect the other way counts as inactive or inconclusive; further: % of control where 0% means no effect; nearly all actives have a fitted effect of over 15% in size). The following applies: 1A2-DRE human hepatoma cells, luciferase, 24 h; activation: stronger effect = higher value. Put shortly:
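Luminescence read-out: One-Glo added for 30 min at RT after 24 hr compound treatment (37 C, 5% CO2) of human hepatoma cells expressing a DRE/CYP1A2 promoter–luciferase reporter; increased signal indicates AhR activation.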

Assay [14] has as its target Peroxisome proliferator-activated receptor alpha (Homo sapiens) (UniProt Q07869). Briefly: qHTS assay for small molecule agonists of the peroxisome proliferator-activated receptor alpha (PPARalpha) signaling pathway (AID 651778; active means well fitted curve in the direction sought with a large enough effect; an effect the other way counts as inactive or inconclusive; further: % of control where 0% means no effect). The following applies: PathHunter PPARalpha complementation, chemiluminescence, 6 h; max response: stronger effect = higher value. Put shortly:
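Chemiluminescence from complemented enzyme reported PPARalpha activation in cells after 6 hr of compound treatment at 37 C. The detection reagent was incubated for 60 min at room temperature, and compounds were scored as agonists.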

Assay [15] in a line: qHTS assay for small molecule agonists of the antioxidant response element (ARE) signaling pathway measured by Nrf2-dependant transcriptional activity - cell viability counter screen (AID 720653; active means well fitted curve in the direction sought with a large enough effect in the repeat runs; an effect the other way counts as inactive or inconclusive; further: on the % scale 0 is the no-effect control and ±100 the full control effect). The following applies: ARE-bla HepG2 viability, CellTiter-Glo ATP luminescence, 16 h; max response: stronger effect = lower value. Put shortly: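 Cytotoxicity counter screen: intracellular ATP quantified by CellTiter-Glo luminescence in the same ARE-bla HepG2 plates, after 16 h compound exposure and a 2 h beta-lactamase substrate step.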

A short description of assay [16]: qHTS assay for cell viability of HEK293 cells (AID 743288; active means well fitted curve in the direction sought with a large enough effect; an effect the other way counts as inactive or inconclusive; further: on the % scale 0 is the no-effect control and ±100 the full control effect; nearly all actives have a fitted effect of over 50% in size). The following applies: ATP luminescence (CellTiter-Glo), 18 h; max response: stronger effect = lower value. Put shortly: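 Total intracellular ATP, measured with a luciferase-coupled reagent, indicates the number of viable HEK293 cells. Exposure to test chemicals lasts 18 h at 37 C in 1,536-well format at 2,000 cells/well.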

Assay [17] in a line: qHTS assay for cell viability of the p53RE-bla HCT-116 cell line (AID 743292; active means well fitted curve in the direction sought with a large enough effect; an effect the other way counts as inactive or inconclusive; further: on the % scale 0 is the no-effect control and ±100 the full control effect; nearly all actives have a fitted effect of over 55% in size). Put shortly:
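Luminescent ATP quantitation (CellTiter-Glo) served as the viability read-out; reagent was added after 16 h compound exposure at 37 C and read after 30 min at room temperature. Cells: p53RE-bla HCT-116, 4,000 per well.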

In assay [18] the target is Nuclear receptor subfamily 1 group I member 2 (Rattus norvegicus) (UniProt Q9R1A7). Briefly: qHTS assay for small molecule activators of the rat pregnane X receptor (rPXR) signaling pathway (AID 651751; call rule not given here; further: 0% is about no effect). The following applies: rPXR reporter cells, luciferase (One-Glo), 24 h.
A short description of assay [19]: qHTS assay for small molecule activators of the human pregnane X receptor (PXR) signaling pathway (AID 720659; call rule not given here; further: 0% is about no effect).
Assay [20] can be described thus: qHTS assay for small molecule activators of the nuclear factor-kappa B (NF-kB) signaling pathway (AID 651749; active means well fitted activation curve with a large enough effect in the signal ratio; the % refers to the signal ratio; further: series mostly up to about 77 µM; % of control where 0% means no effect). The following applies: NF-kB-bla ME-180 cells, beta-lactamase FRET ratio, 16 h; activation: stronger effect = higher value. Put shortly: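 Stably transfected ME-180 line; NF-kB response element upstream of beta-lactamase. Treatment: compound or DMSO, 16 hr. Detection: fluorescent FRET substrate.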

Retinoic acid receptor RXR-alpha (Homo sapiens), sequence (P19793 whole entry, looked up): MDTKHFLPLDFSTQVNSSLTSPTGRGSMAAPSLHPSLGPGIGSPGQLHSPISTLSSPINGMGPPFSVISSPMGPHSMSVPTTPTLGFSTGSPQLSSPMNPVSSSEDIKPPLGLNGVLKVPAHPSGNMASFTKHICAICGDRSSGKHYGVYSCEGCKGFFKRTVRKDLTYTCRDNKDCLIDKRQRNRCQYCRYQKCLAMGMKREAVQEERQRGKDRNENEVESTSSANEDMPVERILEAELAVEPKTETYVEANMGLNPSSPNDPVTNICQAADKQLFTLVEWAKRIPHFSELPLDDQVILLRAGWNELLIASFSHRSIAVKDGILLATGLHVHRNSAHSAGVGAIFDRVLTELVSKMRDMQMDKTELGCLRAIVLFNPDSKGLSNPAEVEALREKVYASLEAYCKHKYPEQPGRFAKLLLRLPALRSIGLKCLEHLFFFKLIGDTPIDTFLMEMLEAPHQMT
Nuclear receptor subfamily 1 group I member 2 (Rattus norvegicus), sequence (Q9R1A7 whole entry, looked up): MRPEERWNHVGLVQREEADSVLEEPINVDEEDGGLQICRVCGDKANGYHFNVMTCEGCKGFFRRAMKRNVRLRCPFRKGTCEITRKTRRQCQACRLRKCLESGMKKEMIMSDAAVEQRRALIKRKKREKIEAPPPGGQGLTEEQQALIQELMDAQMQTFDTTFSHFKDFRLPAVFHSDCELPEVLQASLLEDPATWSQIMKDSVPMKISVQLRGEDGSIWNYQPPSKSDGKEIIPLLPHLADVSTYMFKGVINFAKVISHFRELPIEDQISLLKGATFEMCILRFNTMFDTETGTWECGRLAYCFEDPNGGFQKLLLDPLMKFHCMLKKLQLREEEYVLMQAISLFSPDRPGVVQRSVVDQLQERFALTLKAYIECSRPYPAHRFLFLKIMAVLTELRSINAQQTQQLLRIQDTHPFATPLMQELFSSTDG
Estrogen receptor (Homo sapiens), sequence (P03372 whole entry, looked up): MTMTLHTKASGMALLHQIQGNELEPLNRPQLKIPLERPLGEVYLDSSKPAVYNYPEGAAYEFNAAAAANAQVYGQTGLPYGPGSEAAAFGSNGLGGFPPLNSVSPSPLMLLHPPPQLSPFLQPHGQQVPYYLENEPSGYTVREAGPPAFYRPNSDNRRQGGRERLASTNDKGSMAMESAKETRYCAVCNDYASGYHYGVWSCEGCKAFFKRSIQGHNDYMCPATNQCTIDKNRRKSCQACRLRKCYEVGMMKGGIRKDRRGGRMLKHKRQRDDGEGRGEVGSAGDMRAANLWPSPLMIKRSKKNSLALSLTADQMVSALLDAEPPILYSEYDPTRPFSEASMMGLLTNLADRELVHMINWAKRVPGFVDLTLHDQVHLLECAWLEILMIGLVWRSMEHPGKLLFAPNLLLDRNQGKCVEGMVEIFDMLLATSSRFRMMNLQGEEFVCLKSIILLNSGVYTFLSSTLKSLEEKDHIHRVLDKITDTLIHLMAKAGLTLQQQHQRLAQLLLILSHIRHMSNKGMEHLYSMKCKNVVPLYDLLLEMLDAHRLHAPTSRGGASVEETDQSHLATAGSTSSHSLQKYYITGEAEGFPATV
Peroxisome proliferator-activated receptor gamma (Homo sapiens), sequence (P37231 whole entry, looked up): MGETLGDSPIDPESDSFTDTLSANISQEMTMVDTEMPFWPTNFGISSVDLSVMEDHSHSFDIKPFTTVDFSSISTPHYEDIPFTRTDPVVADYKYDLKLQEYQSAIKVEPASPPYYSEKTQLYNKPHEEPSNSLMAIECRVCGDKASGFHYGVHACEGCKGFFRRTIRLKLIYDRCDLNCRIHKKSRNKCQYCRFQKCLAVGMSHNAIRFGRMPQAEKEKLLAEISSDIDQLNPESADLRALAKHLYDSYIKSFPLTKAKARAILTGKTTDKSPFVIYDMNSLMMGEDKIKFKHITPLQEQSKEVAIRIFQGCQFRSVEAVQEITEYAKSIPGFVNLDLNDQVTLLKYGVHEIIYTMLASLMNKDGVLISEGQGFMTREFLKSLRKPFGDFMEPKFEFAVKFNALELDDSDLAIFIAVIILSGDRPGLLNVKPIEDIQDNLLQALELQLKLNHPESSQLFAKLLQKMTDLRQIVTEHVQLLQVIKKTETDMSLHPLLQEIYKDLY
Thyroid hormone receptor beta (Homo sapiens), sequence (P10828 whole entry, looked up): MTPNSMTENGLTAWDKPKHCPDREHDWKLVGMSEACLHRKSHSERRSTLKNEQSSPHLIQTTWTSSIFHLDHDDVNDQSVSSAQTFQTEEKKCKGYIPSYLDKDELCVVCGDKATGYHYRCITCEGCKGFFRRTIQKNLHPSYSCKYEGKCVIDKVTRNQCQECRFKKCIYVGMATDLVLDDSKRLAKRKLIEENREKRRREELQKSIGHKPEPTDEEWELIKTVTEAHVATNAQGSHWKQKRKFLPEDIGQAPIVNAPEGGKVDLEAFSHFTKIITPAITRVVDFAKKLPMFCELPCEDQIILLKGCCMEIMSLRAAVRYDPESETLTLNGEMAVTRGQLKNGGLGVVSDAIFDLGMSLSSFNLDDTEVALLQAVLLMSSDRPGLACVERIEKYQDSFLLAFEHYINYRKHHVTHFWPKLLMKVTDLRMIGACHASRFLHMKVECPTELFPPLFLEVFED
Peroxisome proliferator-activated receptor alpha (Homo sapiens), sequence (Q07869 whole entry, looked up): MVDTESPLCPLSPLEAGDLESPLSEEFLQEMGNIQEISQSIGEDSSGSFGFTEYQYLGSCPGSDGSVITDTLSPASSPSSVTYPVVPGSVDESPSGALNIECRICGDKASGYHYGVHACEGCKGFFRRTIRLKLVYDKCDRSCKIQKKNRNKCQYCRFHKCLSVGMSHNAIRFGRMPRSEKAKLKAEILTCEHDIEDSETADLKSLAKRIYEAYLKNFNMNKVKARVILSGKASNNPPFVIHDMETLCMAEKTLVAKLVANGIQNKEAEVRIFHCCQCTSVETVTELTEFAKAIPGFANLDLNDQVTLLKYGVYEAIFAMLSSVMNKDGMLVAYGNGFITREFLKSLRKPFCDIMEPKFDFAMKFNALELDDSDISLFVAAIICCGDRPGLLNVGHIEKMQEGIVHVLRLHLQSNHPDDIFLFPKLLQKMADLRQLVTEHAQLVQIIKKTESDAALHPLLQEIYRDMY
Vitamin D3 receptor (Homo sapiens), sequence (P11473 whole entry, looked up): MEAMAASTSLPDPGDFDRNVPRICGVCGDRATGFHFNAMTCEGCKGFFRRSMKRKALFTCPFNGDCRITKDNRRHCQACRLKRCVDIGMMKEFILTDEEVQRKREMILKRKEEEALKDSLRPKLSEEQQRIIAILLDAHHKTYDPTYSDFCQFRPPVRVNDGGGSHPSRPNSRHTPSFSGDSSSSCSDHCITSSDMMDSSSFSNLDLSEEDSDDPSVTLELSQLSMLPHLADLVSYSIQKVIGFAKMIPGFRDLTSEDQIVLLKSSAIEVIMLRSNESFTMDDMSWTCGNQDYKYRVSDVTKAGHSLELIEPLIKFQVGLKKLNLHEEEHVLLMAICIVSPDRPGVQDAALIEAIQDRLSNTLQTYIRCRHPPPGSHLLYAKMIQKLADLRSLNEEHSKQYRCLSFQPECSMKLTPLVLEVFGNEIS

Regarding `CCCCCCCCCCCCCO`, the Potency entry in assay [1], in [2], in assay [5], in [6], in [9] and in [10] was “inactive” each time. Besides, the Potency result in assay [17] is “inactive”. The max response in assay [3] is 18.2%; in assay [8] it was -5.38%; in assay [11] it was -5.73%; in assay [12], 3.57% (inactive); in assay [14], 1.19% (inactive); in assay [15] it was -9.94% (inactive). Further, the max response is -5.94% (inactive) in assay [16] and 1.91% (inactive) in assay [18]. Also, the call in assay [4], in assay [7] and in assay [19] was inactive. The activation in [13] was 0.322% (inactive).
In the case of `CC1=CC2C3CC(C=C3C)C2C1` (stereo not given), the Potency entry in assay [1], in assay [2], in assay [5], in [6], in [9] and in assay [10] was “inactive” throughout. Moreover, in assay [17], the Potency result was “inactive”. The max response was 7.89% in assay [3]; -8.84% in assay [8]; -10.9% in [11]; 3.65% (inactive) in [12]; -1.19% (inactive) in [14]; 1.82% (inactive) in assay [15]. Also, the figures for the max response in assay [16] and in assay [18] were -3.16% (inactive) and -0.63% (inactive), respectively. The molecule was called inactive in assay [4], in assay [7] and in assay [19]. In addition, the activation is -0.782% (inactive) in assay [20] and -1.81% (inactive) in assay [13].
Regarding `NNS(=O)(=O)c1ccc(Oc2ccc(S(=O)(=O)NN)cc2)cc1`, the Potency result in assay [1], in assay [6], in [9], in assay [10] and in [17] was “inactive” each time. In addition, the Potency in [2] was 447 nM (active). In addition, the max response in assay [3] is 18.7%; in assay [8] it was -6.27%; in assay [11], -11.5%; in assay [12], -7.05% (inactive); in assay [14] it was -6% (inactive); in assay [15] it was -13.9% (inactive). Also, the max response is 0.11% (inactive) in assay [16] and 8.65% (inactive) in [18]. Besides, the result in [4], in assay [7] and in assay [19] was inactive. In addition, the activation in assay [20] is -1.01% (inactive); in assay [13] it was 0.263% (inactive).
Regarding `CCCC/C=C/CCCCO`, the Potency entry in assay [1], in assay [2], in assay [5], in [9], in assay [10] and in [17] was “inactive” in each case. Moreover, the molecule was called inactive in [4], in assay [7] and in [19]. Moreover, the max response in assay [8] is -14.6%; in assay [11], -7.43%; in assay [12] it was -16.5% (inactive); in assay [14], -1.7% (inactive); in [15], 0.665% (inactive); in [16] it was -11.8% (inactive). Besides, in [18], the max response was -2.13% (inactive). Moreover, in [13], the activation was -0.731% (inactive).
